# In PubChem BioAssay AID651815 (National Center for Advancing Translational Sciences (NCATS), 2012):
# In all, about 2,100 compounds went through this assay and about 1,100 (52%) were called active. About 29% were inconclusive and are not listed. The call rests on the fitted dose curve; in most records, active means well fitted inhibition curve with a large enough effect; inconclusive means small, poorly fitted or top-dose-only effect; inactive means no such curve, though single readings can be large or run the other way. The set was probably picked from earlier hits. The list shows a part of the results.
# Target: DNA dC->dU-editing enzyme APOBEC-3F (Homo sapiens) (UniProt Q8IUX4)
# Test: qHTS for inhibitors of Vif-A3F interactions: Cherry picks counterscreen; further: nearly all actives have a fitted effect of over 65% in size
# Details: HeLa A3F-eYFP/Vif cells, eYFP fluorescence, 24 h; series mostly up to 46.1 µM
# Outline: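 HeLa cells stably expressing A3F-eYFP and Vif, cultured overnight, then treated 24 h at 37 degrees C with compounds at several concentrations; yellow fluorescence (488 nm Ex/500-530 nm Em) imaged on Acumen; MG132 positive control.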
# Potency means the concentration at half of the fitted maximal effect.
# DNA dC->dU-editing enzyme APOBEC-3F (Homo sapiens), sequence (Q8IUX4 whole entry, looked up): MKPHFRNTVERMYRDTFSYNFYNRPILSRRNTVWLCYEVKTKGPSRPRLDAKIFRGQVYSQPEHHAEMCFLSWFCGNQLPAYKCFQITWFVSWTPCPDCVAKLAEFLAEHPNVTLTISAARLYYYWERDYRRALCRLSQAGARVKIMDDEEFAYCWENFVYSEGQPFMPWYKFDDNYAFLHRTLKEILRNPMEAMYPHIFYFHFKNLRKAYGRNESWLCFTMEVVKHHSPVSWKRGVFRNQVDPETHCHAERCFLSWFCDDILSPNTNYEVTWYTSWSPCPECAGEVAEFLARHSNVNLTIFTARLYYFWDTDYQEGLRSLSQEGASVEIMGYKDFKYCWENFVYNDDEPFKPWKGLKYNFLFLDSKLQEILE
row,SMILES,Potency
1,CCCOc1ccc(C(=O)Nc2cccc(NC(=O)c3ccc(Cl)cc3Cl)c2)cc1,20.6 µM (active)
2,Cc1ccc(C(=O)c2cc([N+](=O)[O-])ccc2N2CCN(C)CC2)cc1,4.98 µM (active)
3,COc1cccc(CNCCSc2nnnn2C)c1OCc1ccc(F)cc1,inactive
4,Cc1cccc2[nH]cc(/C=C3/C=Nc4ccccc43)c12,20.6 µM (active)
5,O=C(N/N=C/c1ccsc1)c1cc(-c2cccs2)nc2ccccc12,15.8 µM (active)
6,COc1cc(/C=C2\SC(=S)N(Nc3ncc(C(F)(F)F)cc3Cl)C2=O)ccc1O,20.6 µM (active)
7,CN(C)c1ccc(/C=C/c2ccnc3ccc(I)cc23)cc1,6.51 µM (active)
8,COc1ccc(-c2cc(-c3cccs3)nc3sc(C#N)c(N)c23)cc1,inactive
9,CCOc1ccccc1C1NC(=O)c2ccccc2N1 (configuration not stated),3.53 µM (active)
10,COc1cccc(/C=N/NC(=O)c2cc3c(OC)c(OC)ccc3[nH]2)c1OC,3.53 µM (active)
11,COc1ccc(C(=O)C[n+]2cccc3cc(Cl)ccc32)cc1,20.6 µM (active)
12,CN(C)c1ccc2nc3c(=O)[nH]c(=O)nc-3n(CC(O)C(O)C(O)CO)c2c1 (configuration not stated),6.51 µM (active)
13,Cc1cc2c(cc(C(=O)OCC(=O)NCc3cccs3)n2C(C)C)o1,1.77 µM (active)
14,CCn1c(CNC(=O)c2cc(OC)c(OC)c(OC)c2)cc2cc(C)ccc21,inactive
15,CCOC(=O)/C=c1\s/c(=C\c2c(OC)ccc3ccccc23)c(=O)n1CC(=O)NCC1CCCO1 (configuration not stated),4.61 µM (active)
16,CC(NC(=S)Nc1cccc(C(F)(F)F)c1)C(C)(C)C (configuration not stated),inactive
17,COCCN(CCOC)Cc1c(O)ccc2c1O/C(=C\c1ccc(C)o1)C2=O,inactive
18,CCOC(=O)c1c(-c2ccc(OC)cc2)csc1/N=C/C1=C(O)CCCC1=O,inactive
19,CCc1nc(Nc2ccc3nccnc3c2)c2oc3ccccc3c2n1,23.1 µM (active)
20,N#Cc1c(-c2ccccc2)c(-c2ccccc2)nn(CC(=O)NNC(=O)Nc2ccccc2)c1=O,4.44 µM (active)
21,CCN(CC)c1ccc(/C=C/c2ccnc3ccccc23)cc1,23.1 µM (active)

row,SMILES,Potency
1,O=C1CC(c2cc(F)ccc2F)c2cc3c(cc2N1)CCC3 (configuration not stated),3.14 µM (active)
2,Cc1cc(OCC(=O)Nc2nnc(C3CC3)s2)ccc1Cl,inactive
3,Cc1cc(NC(=O)/C(C#N)=C/c2ccc(-c3ccc(SC(F)F)cc3)o2)n(-c2ccccc2)n1,7.31 µM (active)
4,O=C(NCc1ccco1)C1Cc2c(-c3cccc(F)c3)ccnc2O1 (configuration not stated),2.8 µM (active)
5,Cc1ccc(CSc2nc(-c3ccc(C(C)(C)C)cc3)nc3cc(=O)[nH]n23)cc1,inactive
6,N#C/C(=C/c1ccc(N2CCOCC2)o1)C(=O)NC1CCCCC1,18.4 µM (active)
7,COc1ccc2c(c1)c1nc3ccccc3nc1n2CC(=O)OC(C)C,3.66 µM (active)
8,CC(C)N1CCc2c(sc(NC(=O)c3ccc(S(=O)(=O)N4CCOCC4)cc3)c2C#N)C1,20.6 µM (active)
9,O=S(=O)(Nc1ccc(C(O)(C(F)(F)F)C(F)(F)F)cc1)c1ccc(Cl)c2nonc12,inactive
10,COc1ccc(COc2cc(-c3cccc(OC)c3)nc3ccc(NC(=O)c4ccc(OC)cc4)cc23)cc1,6.27 µM (active)
11,O=C(Nc1ccc(N2CCOCC2)cc1)c1cccc2ccccc12,15.8 µM (active)
12,COc1cccc(NC(=O)c2sc3nc(C)c(C(=O)Nc4ccc(C)cc4C)c(-c4ccco4)c3c2N)c1,inactive
13,Cn1cc(/C=C2\SC(=O)N(c3ccccc3)C2=O)c2ccccc21,16.4 µM (active)
14,Cc1cc(/C=C/c2ccnc3ccccc23)ccc1N,16.4 µM (active)
15,CCCCOc1ccc(-c2cc(C(F)(F)F)c(C#N)c(SCC(=O)O)n2)cc1,18.4 µM (active)
16,Cc1sc2ncn(CC(=O)NCc3ccccc3)c(=O)c2c1C,inactive
17,CCOC(=O)c1cc2n(c1N)-c1ccccc1C2=O,18.4 µM (active)
18,O=C(O)c1cccc(-c2ccc(/C=N/Nc3ccc([N+](=O)[O-])cc3)o2)c1,18.4 µM (active)
19,C/C(=N\NC(=O)c1c(Cl)c(C)nn1C)c1ccc(NC(=O)C2CCC2)cc1,1.4 µM (active)
20,CS(=O)(=O)N1N=C(c2ccccc2)CC1c1ccc2c(c1)OCO2 (configuration not stated),14 µM (active)
21,CCOc1ccc(-c2cc(C(=O)N/N=C(\C)c3cccnc3)c3ccccc3n2)cc1,inactive

row,SMILES,Potency
1,CN(C)c1ccc(/C=C2\SC(=S)N(Nc3ncc(C(F)(F)F)cc3Cl)C2=O)cc1,6.51 µM (active)
2,CC1=CC(C)(C)NC(=S)N1c1ccc2ccccc2c1,inactive
3,CCN(CC)c1ccc(/C=C2\C(=N)N3N=C(CC(=O)N4CCOCC4)SC3=NC2=O)cc1,0.0353 µM (active)
4,COc1cc(N2CCCC2)c(OC)cc1/C=C(/C#N)c1ccc(F)cc1,9.2 µM (active)
5,Fc1ccc(COc2ccc3ccccc3c2CNc2nn[nH]n2)cc1,19.8 µM (active)
6,COc1ccc(NC(=O)/C(C#N)=C\C=C\c2ccco2)cc1,7.04 µM (active)
7,O=C(C[C@@H]1C/C=C/CC[C@H](Cc2ccc(F)cc2)C(=O)OC[C@@H](Cc2ccccc2)NC1=O)N[C@H](CO)Cc1ccccc1,16.4 µM (active)
8,O=C(N/N=C/c1ccc(-c2ccc([N+](=O)[O-])cc2)o1)[C@H]1C[C@@H]1c1ccccc1,inactive
9,CCOC(=O)c1[nH]c(C)c(C(=O)Nc2ccccc2F)c1C,3.14 µM (active)
10,C/C(=N\NC(=O)C(C)n1nc(C)c([N+](=O)[O-])c1C)c1ccccc1O (configuration not stated),inactive
11,CCN(CC)c1cc(C)c(/C=C/c2ccnc3ccccc23)cc1C,20.6 µM (active)
12,CCC(C)[C@H](NC(=O)N1CC(=O)Nc2ccccc21)C(=O)Nc1ccccc1C (some centres not stated),15.8 µM (active)
13,O=C(/C=C/c1ccncc1)c1cc(Cl)ccc1O,inactive
14,Cc1ccc(Cn2nnc3c(=O)n(CC(=O)NCc4ccccc4)cnc32)cc1,14 µM (active)
15,O=C(/C=C/c1ccco1)NC(=S)Nc1cccc(-c2nc3ccccc3o2)c1,4.98 µM (active)
16,COc1ccc(/C=C/C=C2\NC(=S)NC2=O)cc1,inactive
17,C/C(=N\NC(=O)c1cc(C)nc2ccccc12)c1ccncc1,inactive
18,CCn1nc(-c2ccccc2)c2nc3ccccc3nc21,20.6 µM (active)
19,Cc1noc(C)c1COc1cccc(C(=O)OCC(=O)N2CC(=O)Nc3ccccc32)c1,6.27 µM (active)
20,CCN(CC)c1ccc(/C=C/c2cccc[n+]2C)c(OC)c1,15.8 µM (active)
